Results as given in the supplement of paper PMC6555819.

Test system: PPARg:RXRa (NR concentration 180 nM, RXRa partner concentration 90 nM)
Test: PBM binding z-score (relative to random genomic background probes); higher = stronger binding; sequences stand for … in GC…GCGATTGACAGCGTAGAATGAAGG
In short: (§1)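 Binding buffer was PBS pH 7.4 with 2% milk, 0.02% Triton X-100, 1 mM DTT, 0.2 mg/mL BSA and 0.4 mg/ml salmon testes DNA. In it, ligand-free nuclear receptor dimers were incubated 1 h on custom Agilent 4×180K protein-binding microarrays carrying double-stranded probes. Antibodies against each partner (one per run) detected binding, and z-scores were calculated against random background probes after regression normalization of scanned fluorescence.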

Going from CTACCAAGGTGAACAAGGTCGTTGACTACTATTC to GCTAGCTGGTCAGTAAAAGGTCACACACCGGTCG, the PBM binding z-score rises from 1.41 to 2.43.

Going from AGTCAAAGTTCACTAGGTAACGTCAGATTCAGCT to CTCGAAAGGTAGGTTGAGGTGAGTATACGGATAA, the PBM binding z-score falls from 6.81 to 0.0538.

Compared with TCATATAGGTAAATGCGAGGTGAAAGTCCGATCT, TAGCCTAGGGCATTGGGCCAGTATAGTACGCATC is lower in PBM binding z-score: 1.06 for the first, 0.887 for the second.

First: ATCTCTAGGTAAAGTTCAGTAAAAGATCGATAGA
Second: CAGCCTAGGTCAGGGCTAGTATAGGAGGAACGTT
The PBM binding z-score of the first is higher: 2.91 for the first, 0.77 for the second.

Compared with CAGACTAGGTCAGGGCCAGTATAGGAGGAACGTT, CCTCGGAGGACAGAAGGTCAGAGTTGTCCGCTTT is lower in PBM binding z-score: 3.84 for the first, 0.0255 for the second.

First: CTCGAAAGGTCGGTTGAGGTGAGTATCCGGATAA
Second: ATCGAAAGGTCGAGGTGAGTATAGAGAAAGGGAA
The PBM binding z-score of the first is lower: 0.0243 for the first, 3.78 for the second.

Going from AATACAGGGTCATCGTAGGCCAAAGTACGCACAG to CGTCCAAGCTCAATGCTAGGTCAGTGAAAGCATT, the PBM binding z-score falls from 6.83 to -0.576.

Compared with ATCTCTAGGTAAAGATAGTTCAGTGACTGCAAAT, TCTATTAGTTGAAGGGCAACCGGCGAGTCCGTTT is lower in PBM binding z-score: 0.174 for the first, -0.211 for the second.

Going from CTCGAAACGTCGGTTGAGGTGAGTATACGGATAA to ACTAGCAGGCCAAGGGACACTCAAGATTAGTCCG, the PBM binding z-score rises from 0.00135 to 1.88.

Going from TTACCAAGGTTAAGGTCGTTGATCCCTCTGTAGA to GCTGCTAGGTCAGGTTGGACAGCTAACGGGTACG, the PBM binding z-score falls from 1.85 to 0.798.

First: GCTATTCGTTGAAAGGGCAACCGAATGATTCTCG
Second: CAAACTAGGTCAAAGGTCAATGTCGAGCCAACCA
The PBM binding z-score of the first is lower: 1.23 for the first, 14 for the second.

First: ATATGTAGGTTATCGGGGCATTCAGTTTGCGCAT
Second: TCTAGTTGGTCAAATGTCACACACTCGAAATGCG
The PBM binding z-score of the first is higher: 5.76 for the first, 5.26 for the second.

First: CTACCAAGGTGAACAAGGTCGTTGGTTACTATTC
Second: TCTTGTAGGTCAGCAGGTTAAGAAAGCTGGCCAA
The PBM binding z-score of the first is lower: 0.875 for the first, 6.77 for the second.

First: CGAACTTGGTCAGAACAGGACAGTGAAGGATGAT
Second: ACAGACAGGTGAGTGAAGGTAACTGAGCTGGACG
The PBM binding z-score of the first is higher: 0.567 for the first, 0.534 for the second.

Compared with TCTATTAGTTGAAGGGCATCCGACGAGTCCGTTT, AGTCAAAGTTCATCTAGGTAAAGTAAGATATGCT is higher in PBM binding z-score: 0.123 for the first, 7.07 for the second.

Going from CCTTACGGGTCAAGGTTACAGCACGGGTGGTACG to CAAACTACGTCAAGGTCAAAGTCGGTTTGTGCCA, the PBM binding z-score falls from 5.13 to 1.43.

Compared with CCTCGGAGGACATCAGGAGGTCAGAGCTGCCAGA, AGAACGAGGGCAATGAGTTGGTAGCACGGGTGGC is higher in PBM binding z-score: 0.267 for the first, 0.956 for the second.

Going from AGTTAAAGTTCAGGACGAGGTAACGTAAAGCACG to ACAGACAGGTGAGTGCAGGTAACTCAGCTGGACG, the PBM binding z-score falls from 2.49 to 0.62.

Going from TCATATAGGTAAAAGGTGAAAGCCGGTGTGGTAA to GCTGCTTGGTCAGGTTGGTCAGCTAACGGGTACG, the PBM binding z-score falls from 8.8 to -0.682.

Going from CCTTACGGGTCACTCCAGGTTAGAGCATCGGAGT to CCTACTGGGCCAAAAAGGACATTGATGCCGATAA, the PBM binding z-score falls from 3.19 to 1.04.

Test system: PPARg:RXRa 270nM:90nM, anti-RXR (NR concentration 270 nM, RXRa partner concentration 90 nM)
Test: as above
In short: as §1

Going from CTACCAAGGTGAACAAGGTCGTTGACTACTATTC to GCTAGCTGGTCAGTAAAAGGTCACACACCGGTCG, the PBM binding z-score rises from 1.68 to 4.13.

First: AGTCAAAGTTCACTAGGTAACGTCAGATTCAGCT
Second: CTCGAAAGGTAGGTTGAGGTGAGTATACGGATAA
The PBM binding z-score of the first is higher: 6.74 for the first, 0.173 for the second.

Going from TCATATAGGTAAATGCGAGGTGAAAGTCCGATCT to TAGCCTAGGGCATTGGGCCAGTATAGTACGCATC, the PBM binding z-score falls from 2.53 to 0.225.

Going from ATCTCTAGGTAAAGTTCAGTAAAAGATCGATAGA to CAGCCTAGGTCAGGGCTAGTATAGGAGGAACGTT, the PBM binding z-score falls from 4.22 to 0.899.

First: CAGACTAGGTCAGGGCCAGTATAGGAGGAACGTT
Second: CCTCGGAGGACAGAAGGTCAGAGTTGTCCGCTTT
The PBM binding z-score of the first is higher: 3.65 for the first, 0.907 for the second.

Compared with CTCGAAAGGTCGGTTGAGGTGAGTATCCGGATAA, ATCGAAAGGTCGAGGTGAGTATAGAGAAAGGGAA is higher in PBM binding z-score: 1.33 for the first, 3.66 for the second.

First: AATACAGGGTCATCGTAGGCCAAAGTACGCACAG
Second: CGTCCAAGCTCAATGCTAGGTCAGTGAAAGCATT
The PBM binding z-score of the first is higher: 5.96 for the first, -0.605 for the second.

Going from ATCTCTAGGTAAAGATAGTTCAGTGACTGCAAAT to TCTATTAGTTGAAGGGCAACCGGCGAGTCCGTTT, the PBM binding z-score rises from 0.437 to 2.04.

Going from CTCGAAACGTCGGTTGAGGTGAGTATACGGATAA to ACTAGCAGGCCAAGGGACACTCAAGATTAGTCCG, the PBM binding z-score rises from -0.342 to 1.99.

First: TTACCAAGGTTAAGGTCGTTGATCCCTCTGTAGA
Second: GCTGCTAGGTCAGGTTGGACAGCTAACGGGTACG
The PBM binding z-score of the first is higher: 3.34 for the first, 0.804 for the second.

Going from GCTATTCGTTGAAAGGGCAACCGAATGATTCTCG to CAAACTAGGTCAAAGGTCAATGTCGAGCCAACCA, the PBM binding z-score rises from 2.56 to 11.7.

Going from ATATGTAGGTTATCGGGGCATTCAGTTTGCGCAT to TCTAGTTGGTCAAATGTCACACACTCGAAATGCG, the PBM binding z-score rises from 5 to 6.74.

First: CTACCAAGGTGAACAAGGTCGTTGGTTACTATTC
Second: TCTTGTAGGTCAGCAGGTTAAGAAAGCTGGCCAA
The PBM binding z-score of the first is lower: 1.37 for the first, 5.91 for the second.

First: CGAACTTGGTCAGAACAGGACAGTGAAGGATGAT
Second: ACAGACAGGTGAGTGAAGGTAACTGAGCTGGACG
The PBM binding z-score of the first is lower: -0.142 for the first, 0.106 for the second.

First: TCTATTAGTTGAAGGGCATCCGACGAGTCCGTTT
Second: AGTCAAAGTTCATCTAGGTAAAGTAAGATATGCT
The PBM binding z-score of the first is lower: 2.03 for the first, 6.73 for the second.

First: CCTTACGGGTCAAGGTTACAGCACGGGTGGTACG
Second: CAAACTACGTCAAGGTCAAAGTCGGTTTGTGCCA
The PBM binding z-score of the first is higher: 5.27 for the first, 2.55 for the second.

Going from CCTCGGAGGACATCAGGAGGTCAGAGCTGCCAGA to AGAACGAGGGCAATGAGTTGGTAGCACGGGTGGC, the PBM binding z-score rises from 0.414 to 0.772.

Compared with AGTTAAAGTTCAGGACGAGGTAACGTAAAGCACG, ACAGACAGGTGAGTGCAGGTAACTCAGCTGGACG is lower in PBM binding z-score: 3.2 for the first, -0.199 for the second.

Going from TCATATAGGTAAAAGGTGAAAGCCGGTGTGGTAA to GCTGCTTGGTCAGGTTGGTCAGCTAACGGGTACG, the PBM binding z-score falls from 8.59 to -0.648.

Compared with CCTTACGGGTCACTCCAGGTTAGAGCATCGGAGT, CCTACTGGGCCAAAAAGGACATTGATGCCGATAA is lower in PBM binding z-score: 3.7 for the first, 1.6 for the second.
